# Legend:
# Assay in all cases: DAPPL (digital affinity profiling via proximity ligation, sequencing); 10 mM Tris-HCl pH 7.5, 50 mM NaCl, 1 mM DTT, 4% glycerol, room temperature, 30 min; GST-TFs on glutathione beads, 16-mer random dsDNA library, 0.1% formaldehyde crosslink after washing; high values mean tight binding
# FLI1 = molecular target: T1, FLI1 (Homo sapiens, UniProt Q01543 1-452); settings: protein: recombinant; tags: N-terminal GST; dsDNA, one strand shown
# T1 sequence: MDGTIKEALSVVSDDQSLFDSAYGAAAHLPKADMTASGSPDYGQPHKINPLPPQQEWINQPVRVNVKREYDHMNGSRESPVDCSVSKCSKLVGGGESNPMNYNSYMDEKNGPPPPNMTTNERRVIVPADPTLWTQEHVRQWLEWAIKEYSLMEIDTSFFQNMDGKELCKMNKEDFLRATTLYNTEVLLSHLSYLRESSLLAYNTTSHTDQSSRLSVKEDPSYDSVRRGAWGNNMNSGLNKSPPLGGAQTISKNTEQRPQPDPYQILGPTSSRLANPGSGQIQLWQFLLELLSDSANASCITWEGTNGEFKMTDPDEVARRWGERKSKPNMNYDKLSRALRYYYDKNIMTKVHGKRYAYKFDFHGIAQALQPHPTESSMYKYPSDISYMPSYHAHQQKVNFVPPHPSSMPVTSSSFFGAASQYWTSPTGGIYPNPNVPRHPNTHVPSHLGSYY
# Outline: (§1)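 Human transcription factors carrying a GST fusion were produced in yeast, bound to glutathione beads, tagged with DNA barcodes and pooled together with a tag-only sample. Each pool was held with 200 nmole of a random double-stranded 16-mer DNA library in Tris/NaCl/DTT/glycerol buffer for 30 min at room temperature, then washed, crosslinked in 0.1% formaldehyde, proximity-ligated with BsaI/T4 ligase (1 h, 37 °C), PCR-amplified and sequenced on an Illumina NextSeq500. Binding signal is the read frequency of each hexamer for a given factor divided by its frequency in the tag-only sample.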
# ELK1 = molecular target: T2, ELK1 (Homo sapiens, UniProt P19419 1-428); settings: protein: recombinant; tags: N-terminal GST; dsDNA, one strand shown
# T2 sequence: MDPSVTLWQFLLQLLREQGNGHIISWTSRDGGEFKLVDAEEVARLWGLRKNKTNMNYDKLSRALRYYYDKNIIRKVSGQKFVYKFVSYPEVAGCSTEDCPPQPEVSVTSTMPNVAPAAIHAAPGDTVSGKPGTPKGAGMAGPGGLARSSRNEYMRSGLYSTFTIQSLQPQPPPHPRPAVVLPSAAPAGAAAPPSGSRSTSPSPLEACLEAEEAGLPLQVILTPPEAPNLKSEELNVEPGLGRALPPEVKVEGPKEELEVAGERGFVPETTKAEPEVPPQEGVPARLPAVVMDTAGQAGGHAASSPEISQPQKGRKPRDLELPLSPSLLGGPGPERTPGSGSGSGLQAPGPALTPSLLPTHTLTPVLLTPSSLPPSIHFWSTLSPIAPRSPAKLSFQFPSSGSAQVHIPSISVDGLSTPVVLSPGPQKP
# Outline: as §1
# GABPA = molecular target: T3, GABPA (Homo sapiens, UniProt Q06546 1-454); settings: protein: recombinant; tags: N-terminal GST; dsDNA, one strand shown
# T3 sequence: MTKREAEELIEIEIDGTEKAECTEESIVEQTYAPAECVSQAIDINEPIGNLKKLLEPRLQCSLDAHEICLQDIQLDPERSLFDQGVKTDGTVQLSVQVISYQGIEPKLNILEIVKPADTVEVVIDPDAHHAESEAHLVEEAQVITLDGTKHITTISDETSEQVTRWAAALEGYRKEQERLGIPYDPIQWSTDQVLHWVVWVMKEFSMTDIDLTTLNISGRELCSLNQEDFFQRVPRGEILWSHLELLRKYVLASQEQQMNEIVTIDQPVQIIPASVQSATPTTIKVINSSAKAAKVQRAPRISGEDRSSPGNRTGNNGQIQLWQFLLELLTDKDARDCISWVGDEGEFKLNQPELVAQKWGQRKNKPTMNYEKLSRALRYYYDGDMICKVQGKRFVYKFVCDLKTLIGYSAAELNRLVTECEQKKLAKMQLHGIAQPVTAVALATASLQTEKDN
# Outline: as §1
# ERG = molecular target: T4, ERG (Homo sapiens, UniProt P11308 1-479); settings: protein: recombinant; tags: N-terminal GST; dsDNA, one strand shown
# T4 sequence: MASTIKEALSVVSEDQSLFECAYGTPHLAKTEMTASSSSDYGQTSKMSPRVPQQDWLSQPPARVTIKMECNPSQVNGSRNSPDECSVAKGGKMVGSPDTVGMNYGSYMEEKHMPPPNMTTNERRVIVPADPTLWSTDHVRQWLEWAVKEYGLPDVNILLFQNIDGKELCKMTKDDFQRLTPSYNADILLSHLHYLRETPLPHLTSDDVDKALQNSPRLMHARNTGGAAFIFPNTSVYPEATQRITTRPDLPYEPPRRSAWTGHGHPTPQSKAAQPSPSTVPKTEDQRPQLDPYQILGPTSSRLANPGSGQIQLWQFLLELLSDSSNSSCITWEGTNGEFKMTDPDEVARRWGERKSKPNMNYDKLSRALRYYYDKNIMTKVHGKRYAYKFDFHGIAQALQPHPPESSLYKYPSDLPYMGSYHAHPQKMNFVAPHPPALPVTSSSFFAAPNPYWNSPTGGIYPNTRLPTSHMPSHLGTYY
# Outline: as §1
# ELF1 = ELF1 (Homo sapiens, UniProt P32519 1-619); settings: protein: recombinant; tags: N-terminal GST; dsDNA, one strand shown
# ELF1, sequence (P32519 whole entry): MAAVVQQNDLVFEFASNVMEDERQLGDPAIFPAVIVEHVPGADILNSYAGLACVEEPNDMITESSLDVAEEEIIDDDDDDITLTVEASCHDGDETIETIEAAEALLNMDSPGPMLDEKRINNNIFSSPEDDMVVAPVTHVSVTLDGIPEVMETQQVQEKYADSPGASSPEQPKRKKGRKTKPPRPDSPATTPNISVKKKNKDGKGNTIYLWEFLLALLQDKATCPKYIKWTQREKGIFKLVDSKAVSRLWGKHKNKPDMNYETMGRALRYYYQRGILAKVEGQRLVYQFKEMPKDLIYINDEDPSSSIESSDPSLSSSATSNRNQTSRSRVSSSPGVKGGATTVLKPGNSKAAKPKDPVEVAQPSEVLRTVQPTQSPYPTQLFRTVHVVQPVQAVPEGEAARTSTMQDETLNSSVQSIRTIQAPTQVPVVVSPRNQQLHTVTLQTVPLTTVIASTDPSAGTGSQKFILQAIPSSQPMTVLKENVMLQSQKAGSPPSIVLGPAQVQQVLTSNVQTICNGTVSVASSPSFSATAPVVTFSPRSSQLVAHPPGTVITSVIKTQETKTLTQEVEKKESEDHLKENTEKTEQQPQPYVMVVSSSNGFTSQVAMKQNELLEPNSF
# Outline: as §1
# EHF = molecular target: T5, EHF (Homo sapiens, UniProt Q9NZC4 1-300); settings: protein: recombinant; tags: N-terminal GST; dsDNA, one strand shown
# T5 sequence: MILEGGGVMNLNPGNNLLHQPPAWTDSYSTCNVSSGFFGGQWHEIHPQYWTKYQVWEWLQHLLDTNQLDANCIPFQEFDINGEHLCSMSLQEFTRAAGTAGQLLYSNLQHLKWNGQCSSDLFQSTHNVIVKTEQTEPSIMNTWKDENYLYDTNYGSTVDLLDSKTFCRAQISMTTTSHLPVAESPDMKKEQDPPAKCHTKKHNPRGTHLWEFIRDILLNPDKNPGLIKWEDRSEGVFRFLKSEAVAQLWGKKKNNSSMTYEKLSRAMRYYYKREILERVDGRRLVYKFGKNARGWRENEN
# Outline: as §1
# SPI1 = SPI1 (Homo sapiens, UniProt P17947 1-270); settings: protein: recombinant; tags: N-terminal GST; dsDNA, one strand shown
# Outline: as §1
# SPIB = SPIB (Homo sapiens, UniProt Q01892 1-262); settings: protein: recombinant; tags: N-terminal GST; dsDNA, one strand shown
# SPIB, sequence (Q01892 whole entry): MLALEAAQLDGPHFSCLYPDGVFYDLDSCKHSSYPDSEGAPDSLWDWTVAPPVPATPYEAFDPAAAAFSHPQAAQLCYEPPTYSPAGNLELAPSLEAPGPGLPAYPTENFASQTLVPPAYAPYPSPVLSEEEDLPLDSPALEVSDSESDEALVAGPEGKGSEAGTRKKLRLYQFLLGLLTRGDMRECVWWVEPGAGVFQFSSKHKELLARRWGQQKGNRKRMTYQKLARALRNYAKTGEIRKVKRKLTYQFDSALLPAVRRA
# Outline: as §1
# ELK3 = molecular target: T6, ELK3 (Homo sapiens, UniProt P41970 1-407); settings: protein: recombinant; tags: N-terminal GST; dsDNA, one strand shown
# T6 sequence: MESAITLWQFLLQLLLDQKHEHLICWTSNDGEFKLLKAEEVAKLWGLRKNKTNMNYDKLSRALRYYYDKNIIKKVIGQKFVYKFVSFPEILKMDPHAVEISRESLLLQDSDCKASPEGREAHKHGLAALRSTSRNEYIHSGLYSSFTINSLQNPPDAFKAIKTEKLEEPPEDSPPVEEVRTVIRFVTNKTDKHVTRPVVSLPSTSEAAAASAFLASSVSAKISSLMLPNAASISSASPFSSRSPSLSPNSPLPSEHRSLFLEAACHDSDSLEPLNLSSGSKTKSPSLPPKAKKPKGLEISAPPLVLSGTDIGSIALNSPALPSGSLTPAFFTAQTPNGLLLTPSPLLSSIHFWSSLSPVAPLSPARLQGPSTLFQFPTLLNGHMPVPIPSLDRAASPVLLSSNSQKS
# Outline: as §1
# FEV = molecular target: T7, FEV (Homo sapiens, UniProt Q99581 1-238); settings: protein: recombinant; tags: N-terminal GST; dsDNA, one strand shown
# T7 sequence: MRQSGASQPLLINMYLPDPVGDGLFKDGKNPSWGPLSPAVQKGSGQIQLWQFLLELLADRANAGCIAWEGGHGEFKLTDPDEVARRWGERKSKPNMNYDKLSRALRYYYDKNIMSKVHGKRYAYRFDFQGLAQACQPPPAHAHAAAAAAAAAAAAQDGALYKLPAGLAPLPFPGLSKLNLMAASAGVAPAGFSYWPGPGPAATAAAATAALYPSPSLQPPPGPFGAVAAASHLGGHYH
# Outline: as §1
# ETV5 = ETV5 (Homo sapiens, UniProt P41161 1-510); settings: protein: recombinant; tags: N-terminal GST; dsDNA, one strand shown
# ETV5, sequence (P41161 whole entry): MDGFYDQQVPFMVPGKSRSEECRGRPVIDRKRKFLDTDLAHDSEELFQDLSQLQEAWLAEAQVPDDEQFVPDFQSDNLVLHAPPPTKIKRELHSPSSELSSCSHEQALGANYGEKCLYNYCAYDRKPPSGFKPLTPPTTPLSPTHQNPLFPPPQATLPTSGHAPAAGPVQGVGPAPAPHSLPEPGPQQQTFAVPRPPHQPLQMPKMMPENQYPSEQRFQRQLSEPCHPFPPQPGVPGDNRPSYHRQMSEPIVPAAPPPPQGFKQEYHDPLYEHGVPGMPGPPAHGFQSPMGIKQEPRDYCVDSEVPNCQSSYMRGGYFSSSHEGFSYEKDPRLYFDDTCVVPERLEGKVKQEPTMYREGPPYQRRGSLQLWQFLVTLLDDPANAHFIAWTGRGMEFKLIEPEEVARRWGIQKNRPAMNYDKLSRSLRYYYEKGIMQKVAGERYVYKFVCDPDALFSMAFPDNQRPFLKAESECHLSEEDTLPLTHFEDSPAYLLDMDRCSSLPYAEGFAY
# Outline: as §1
# HSF1 = HSF1 (Homo sapiens, UniProt Q00613 1-529); settings: protein: recombinant; tags: N-terminal GST; chain copies: 3; dsDNA, one strand shown
# HSF1, sequence (Q00613 whole entry): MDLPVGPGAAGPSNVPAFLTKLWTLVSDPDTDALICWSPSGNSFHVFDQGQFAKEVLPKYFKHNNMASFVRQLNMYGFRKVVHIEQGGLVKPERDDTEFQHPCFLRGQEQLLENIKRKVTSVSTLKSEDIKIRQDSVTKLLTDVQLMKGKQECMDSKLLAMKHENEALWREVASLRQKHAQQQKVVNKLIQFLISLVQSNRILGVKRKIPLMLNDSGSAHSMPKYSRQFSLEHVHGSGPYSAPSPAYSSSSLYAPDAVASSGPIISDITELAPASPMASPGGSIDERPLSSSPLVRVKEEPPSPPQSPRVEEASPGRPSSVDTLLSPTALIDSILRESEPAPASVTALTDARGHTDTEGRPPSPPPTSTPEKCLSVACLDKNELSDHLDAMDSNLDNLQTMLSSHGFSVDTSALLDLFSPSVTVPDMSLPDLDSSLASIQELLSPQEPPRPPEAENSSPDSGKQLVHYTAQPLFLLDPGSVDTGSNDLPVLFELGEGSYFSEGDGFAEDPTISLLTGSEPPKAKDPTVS
# Outline: as §1
# SPIC = molecular target: T8, SPIC (Homo sapiens, UniProt Q8N5J4 1-248); settings: protein: recombinant; tags: N-terminal GST; dsDNA, one strand shown
# T8 sequence: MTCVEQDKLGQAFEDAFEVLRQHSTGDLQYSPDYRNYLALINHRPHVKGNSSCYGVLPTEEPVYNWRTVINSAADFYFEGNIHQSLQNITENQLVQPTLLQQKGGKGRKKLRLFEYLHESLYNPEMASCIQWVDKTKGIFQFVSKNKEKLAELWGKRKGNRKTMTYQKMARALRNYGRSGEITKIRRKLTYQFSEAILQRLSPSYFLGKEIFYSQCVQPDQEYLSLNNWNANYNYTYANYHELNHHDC
# Outline: as §1
# ELF4 = ELF4 (Homo sapiens, UniProt Q99607 1-663); settings: protein: recombinant; tags: N-terminal GST; dsDNA, one strand shown
# ELF4, sequence (Q99607 whole entry): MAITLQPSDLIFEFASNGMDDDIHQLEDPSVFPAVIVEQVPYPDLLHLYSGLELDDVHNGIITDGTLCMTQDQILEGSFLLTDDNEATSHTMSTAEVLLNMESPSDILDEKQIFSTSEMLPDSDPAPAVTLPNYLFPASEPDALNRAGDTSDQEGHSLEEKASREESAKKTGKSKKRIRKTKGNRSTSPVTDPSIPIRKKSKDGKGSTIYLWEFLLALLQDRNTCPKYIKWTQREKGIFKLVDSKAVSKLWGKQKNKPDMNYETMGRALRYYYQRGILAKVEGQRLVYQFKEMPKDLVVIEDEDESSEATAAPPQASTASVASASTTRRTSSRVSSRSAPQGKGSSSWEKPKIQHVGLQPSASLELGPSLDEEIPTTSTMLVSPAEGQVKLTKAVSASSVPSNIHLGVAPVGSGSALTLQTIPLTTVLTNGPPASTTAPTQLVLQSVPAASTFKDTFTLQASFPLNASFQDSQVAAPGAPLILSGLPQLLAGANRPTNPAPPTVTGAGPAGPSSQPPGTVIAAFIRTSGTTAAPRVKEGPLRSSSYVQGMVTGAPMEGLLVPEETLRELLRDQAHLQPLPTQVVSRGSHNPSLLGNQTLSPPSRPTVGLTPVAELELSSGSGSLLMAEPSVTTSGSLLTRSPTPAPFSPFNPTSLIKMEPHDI
# Outline: as §1
# ELK4 = molecular target: T9, ELK4 (Homo sapiens, UniProt P28324-2 1-405); settings: protein: recombinant; tags: N-terminal GST; dsDNA, one strand shown
# T9 sequence: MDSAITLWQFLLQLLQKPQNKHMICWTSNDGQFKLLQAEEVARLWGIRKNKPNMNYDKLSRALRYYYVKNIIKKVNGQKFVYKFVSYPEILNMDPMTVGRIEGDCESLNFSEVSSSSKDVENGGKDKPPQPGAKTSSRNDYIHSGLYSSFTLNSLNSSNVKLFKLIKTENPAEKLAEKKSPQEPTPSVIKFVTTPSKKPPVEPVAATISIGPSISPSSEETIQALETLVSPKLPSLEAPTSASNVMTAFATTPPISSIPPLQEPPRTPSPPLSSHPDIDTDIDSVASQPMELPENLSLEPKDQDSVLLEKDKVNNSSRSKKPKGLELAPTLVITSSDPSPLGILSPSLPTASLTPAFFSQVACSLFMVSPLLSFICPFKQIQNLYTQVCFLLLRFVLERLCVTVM
# Outline: as §1
# ETV2 = molecular target: T10, ETV2 (Homo sapiens, UniProt O00321 1-342); settings: protein: recombinant; tags: N-terminal GST; dsDNA, one strand shown
# T10 sequence: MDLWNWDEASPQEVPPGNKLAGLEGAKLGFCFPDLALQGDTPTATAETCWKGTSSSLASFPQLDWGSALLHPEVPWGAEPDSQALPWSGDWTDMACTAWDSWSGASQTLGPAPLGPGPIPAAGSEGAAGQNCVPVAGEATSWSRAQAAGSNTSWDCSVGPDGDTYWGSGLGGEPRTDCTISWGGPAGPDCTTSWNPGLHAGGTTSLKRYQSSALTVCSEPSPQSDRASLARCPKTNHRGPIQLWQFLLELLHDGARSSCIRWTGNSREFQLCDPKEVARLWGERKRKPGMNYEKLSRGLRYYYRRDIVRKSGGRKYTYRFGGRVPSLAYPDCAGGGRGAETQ
# Outline: as §1
# ELF3 = molecular target: T11, ELF3 (Homo sapiens, UniProt P78545 1-371); settings: protein: recombinant; tags: N-terminal GST; dsDNA, one strand shown
# T11 sequence: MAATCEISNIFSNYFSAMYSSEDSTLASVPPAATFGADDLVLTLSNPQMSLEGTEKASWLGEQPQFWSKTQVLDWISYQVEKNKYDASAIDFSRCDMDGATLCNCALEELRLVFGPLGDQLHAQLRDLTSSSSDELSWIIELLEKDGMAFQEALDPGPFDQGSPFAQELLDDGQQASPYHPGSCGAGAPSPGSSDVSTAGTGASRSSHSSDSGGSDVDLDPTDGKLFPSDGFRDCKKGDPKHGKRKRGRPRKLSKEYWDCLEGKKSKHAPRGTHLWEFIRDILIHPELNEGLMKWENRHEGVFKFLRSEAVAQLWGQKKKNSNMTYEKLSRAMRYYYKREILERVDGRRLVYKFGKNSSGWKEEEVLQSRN
# Outline: as §1
# CRX = CRX (Homo sapiens, UniProt O43186 1-299); settings: protein: recombinant; tags: N-terminal GST; dsDNA, one strand shown
# CRX, sequence (O43186 whole entry): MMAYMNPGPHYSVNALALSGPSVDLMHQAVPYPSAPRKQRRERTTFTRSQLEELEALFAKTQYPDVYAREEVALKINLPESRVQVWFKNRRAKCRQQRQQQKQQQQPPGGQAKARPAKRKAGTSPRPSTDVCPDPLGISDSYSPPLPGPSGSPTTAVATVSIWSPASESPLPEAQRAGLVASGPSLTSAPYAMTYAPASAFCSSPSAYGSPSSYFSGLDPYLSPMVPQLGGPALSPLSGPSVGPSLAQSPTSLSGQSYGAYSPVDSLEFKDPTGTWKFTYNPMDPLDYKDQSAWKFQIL
# Outline: as §1
# ETV1 = ETV1 (Homo sapiens, UniProt P50549 1-477); settings: protein: recombinant; tags: N-terminal GST; dsDNA, one strand shown
# ETV1, sequence (P50549 whole entry): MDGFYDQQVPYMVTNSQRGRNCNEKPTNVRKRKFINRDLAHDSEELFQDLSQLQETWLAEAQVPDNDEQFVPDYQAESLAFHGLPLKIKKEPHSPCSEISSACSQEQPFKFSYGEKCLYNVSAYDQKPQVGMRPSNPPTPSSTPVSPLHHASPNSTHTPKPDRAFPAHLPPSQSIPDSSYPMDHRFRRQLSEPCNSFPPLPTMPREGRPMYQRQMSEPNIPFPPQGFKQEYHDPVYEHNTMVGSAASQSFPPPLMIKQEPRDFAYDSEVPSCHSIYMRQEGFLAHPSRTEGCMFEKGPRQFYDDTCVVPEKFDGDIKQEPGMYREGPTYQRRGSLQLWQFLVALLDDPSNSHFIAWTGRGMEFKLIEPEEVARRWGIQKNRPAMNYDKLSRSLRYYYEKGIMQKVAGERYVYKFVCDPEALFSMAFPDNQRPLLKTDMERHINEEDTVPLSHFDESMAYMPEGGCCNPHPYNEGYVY
# Outline: as §1
sequence,measurement,setting,value
TTACTT,binding signal,FLI1,"1.44 fold enrichment (6-mer frequency, TF over GST control)"
same,binding signal,ELK1,"1.53 fold enrichment (6-mer frequency, TF over GST control)"
same,binding signal,GABPA,"1.44 fold enrichment (6-mer frequency, TF over GST control)"
same,binding signal,ERG,"1.44 fold enrichment (6-mer frequency, TF over GST control)"
same,binding signal,ELF1,"1.53 fold enrichment (6-mer frequency, TF over GST control)"
same,binding signal,EHF,"1.58 fold enrichment (6-mer frequency, TF over GST control)"
same,binding signal,SPI1,"1.59 fold enrichment (6-mer frequency, TF over GST control)"
same,binding signal,SPIB,"1.58 fold enrichment (6-mer frequency, TF over GST control)"
same,binding signal,ELK3,"1.64 fold enrichment (6-mer frequency, TF over GST control)"
same,binding signal,FEV,"1.55 fold enrichment (6-mer frequency, TF over GST control)"
same,binding signal,ETV5,"1.53 fold enrichment (6-mer frequency, TF over GST control)"
same,binding signal,HSF1,"1.41 fold enrichment (6-mer frequency, TF over GST control)"
same,binding signal,SPIC,"1.33 fold enrichment (6-mer frequency, TF over GST control)"
same,binding signal,ELF4,"1.46 fold enrichment (6-mer frequency, TF over GST control)"
same,binding signal,ELK4,"1.33 fold enrichment (6-mer frequency, TF over GST control)"
same,binding signal,ETV2,"1.66 fold enrichment (6-mer frequency, TF over GST control)"
same,binding signal,ELF3,"1.75 fold enrichment (6-mer frequency, TF over GST control)"
same,binding signal,CRX,"1.95 fold enrichment (6-mer frequency, TF over GST control)"
same,binding signal,ETV1,"1.55 fold enrichment (6-mer frequency, TF over GST control)"

# From paper PMC7862700, “An all-to-all approach to the identification of sequence-specific readers for epigenetic DNA modifications on cytosine”
